Measurements reported in the supplement of paper PMC7156485.

What was measured:
Conditions in all cases: concentration: 10 µM; 24 h
HCC1569 [1] = experiment: cell number relative to DMSO (% of DMSO); higher = more cells (less growth inhibition / toxicity)
In short: (§1)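 After 24 h at 37 °C with compounds at 10 µM, in triplicate, HCC1569 and TDF cells were fixed with 3.7% formaldehyde. Immunostaining used a rabbit anti-H1.0 antibody and an AlexaFluor 647 secondary, with DAPI, and six fields per well were imaged at ×10. H1.0 nuclear intensity or cell number is presented as percent of the plate control, from the median of replicates, with HCC1569 values smoothed for positional effects.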

TDF [2] = experiment: as above
In short: as §1

TDF [3] = experiment: H1.0 immunofluorescence intensity relative to DMSO (% of DMSO); higher = stronger H1.0 induction, active = 120 or more
In short: as §1

HCC1569 [4] = experiment: H1.0 immunofluorescence intensity relative to DMSO (% of DMSO); higher = stronger H1.0 induction, active = 140 or more
In short: as §1
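Throughout, for H1.0 immunofluorescence intensity relative to DMSO: TDF is a line of transformed human dermal fibroblasts of mesenchymal origin.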
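Throughout, for cell number relative to DMSO: TDF denotes transformed human dermal fibroblasts of mesenchymal origin.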

SMILES | cell number (HCC1569 [1]) | cell number (TDF [2]) | H1.0 immunofluorescence intensity (TDF [3]) | H1.0 immunofluorescence intensity (HCC1569 [4])
COc1ccccc1OCC(O)CN1CCN(CC(=O)Nc2c(C)cccc2C)CC1.Cl.Cl (configuration not stated) [Ranolazine dihydrochloride] | 104 | 107 | 97.9 (inactive) | 99.9 (inactive)
COC(=O)c1c(-c2cc(OC)c(OC)c(OC)c2)c2ccc(OCc3ccccn3)cc2c(=O)n1-c1ccc(N)cc1.O=S(=O)(O)O | 100 | 113 | 95.1 (inactive) | 102 (inactive)
COc1ccc2c(c1)c(CC(=O)O)c(C)n2Cc1ccc(Cl)cc1 [1-(4-Chlorobenzyl)-5-methoxy-2-methylindole-3-acetic acid] | 104 | 91 | 96.8 (inactive) | 103 (inactive)
CCCNC(C)C(=O)Nc1ccccc1C.Cl (configuration not stated) [Prilocaine hydrochloride] | 103 | 107 | 86.9 (inactive) | 96.2 (inactive)
COc1ccc2[nH]c(S(=O)Cc3ncc(C)c(OC)c3C)nc2n1 (configuration not stated) [Tenatoprazole] | 103 | 104 | 106 (inactive) | 100 (inactive)
C=C(C)C1CC=C(C(=O)O)CC1 (single isomer, unassigned; (-)) [(-)-Perillic acid] | 104 | 104 | 95.9 (inactive) | 99.9 (inactive)
Cc1ccc(-c2c(-c3nn(C)c4ncnc(N5CC[C@H](N6CCCCC6)C5)c34)cnn2C)cc1 | 99.6 | 96.4 | 103 (inactive) | 99.2 (inactive)
COc1ccccc1OCC(O)CN1CCN(CC(=O)Nc2c(C)cccc2C)CC1.Cl.Cl (configuration not stated) [Ranolazine.2HCl] | 104 | 93.2 | 94.2 (inactive) | 102 (inactive)
